Data reported in PubChem BioAssay (NCATS).
Inconclusive results are not listed. Entries that show only a call come without a potency. A number with no mark means an inactive call. Activity calls are given as the source filed them. Calls follow the shape of the dose curve; as a rule, active = well fitted inhibition curve with a large enough effect; inconclusive = small, poorly fitted or top-dose-only effect; inactive = no such curve, though single readings can be large or run the other way.

How the values were obtained:
[1] = test system: Zika virus NS2B-NS3 protease (unlinked complex); assay: Primary screen GU Rhodamine qHTS for Zika virus inhibitors: Unlinked NS2B-NS3 protease assay (AID 1347159); details: Recombinant ZIKV NS2B-NS3 protease, Rhodamine110 substrate fluorescence; series mostly up to 107 µM; also: nearly all actives have a fitted effect of over 60% in size
Outline: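 Buffer 10 mM Tris-HCl pH 8.0, 0.01% Tween 20. Unlinked protease 25 nM; compound preincubation 15 min, RT, protected from light. Substrate Rhod110, 1.5 microM; ~15% conversion in 15 min.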

[2] = test system: Zika virus NS2B-NS3 protease (linked construct); assay: Primary screen NINDS Rhodamine qHTS for Zika virus inhibitors (AID 1347160); details: purified NS2B-NS3 protease, Rhodamine110 substrate fluorescence; series mostly up to 57.1 µM; also: nearly all actives have a fitted effect of over 55% in size
Outline: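 Aprotinin served as in-plate control. Conditions: 25 nM linked NS2B-NS3, pH 8.0 Tris buffer, titrated compounds, 15 min preincubation and 15 min reaction with 1.5 microM Rhod110 substrate at room temperature.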

SMILES | Potency [1] | Potency [2] | activity change, negative = inhibition [1] | outcome [2]
CC1(C)C2CC(OC3OC(COC4OCC(O)(CO)C4O)C(O)C(O)C3O)C1(C)CC2O (stereo unspecified) | inactive | inactive | – | –
CC(C)(C)OC(=O)N1CCC(OCc2nc(-c3ccncc3)no2)CC1 | inactive | inactive | – | –
CC(C)c1nc(-c2ccc(NC(=O)Nc3cccc(C(F)(F)F)c3)c3ccccc23)c2c(N)nccn12 | inactive | inactive | – | –
Cc1cnc(Nc2ccc(F)cc2Cl)nc1-c1c[nH]c(C(=O)NC(CO)c2cccc(Cl)c2)c1 (stereo unspecified) | inactive | inactive | – | –
C[C@@H]1O[C@@H](O[C@H]2[C@H](O)[C@@H](O)[C@H](O[C@H]3[C@H](O[C@H]4CC[C@@]5(C)C(=CC[C@@H]6C5CC[C@]5(C)[C@@H]7[C@H](C[C@@H]65)O[C@]5(CC[C@@](C)(CO[C@@H]6O[C@H](CO)[C@@H](O)[C@H](O)[C@H]6O)O5)[C@H]7C)C4)O[C@H](CO)[C@@H](O)[C@@H]3O)O[C@@H]2CO)[C@H](O)[C@H](O)[C@H]1O (stereo partly specified) | inactive | inactive | – | –
CCOC(=O)C(CCc1ccccc1)NC(C)C(=O)N1C(=O)N(C)CC1C(=O)O (stereo unspecified) | inactive | inactive | – | –
CC1OC(OC2C(C)OC(OC3C(OC(=O)C45CCC(C)(C)CC4C4=CCC6C7(C)CCC(OC8OC(C(=O)O)C(O)C(O)C8OC8OC(CO)C(O)C(OC9OC(C)C(O)C(O)C9O)C8O)C(C)(CO)C7CCC6(C)C4(C)CC5)OC(CO)C(O)C3O)C(O)C2O)C(O)C(O)C1O (stereo unspecified) | – | – | 1.27% [at 19.1 µM] | inactive [at 10.7 µM]
COc1cc2c(cc1O)[C@H](c1ccc(O[C@@H]3O[C@H](CO)[C@@H](O)[C@H](O)[C@H]3O)c(OC)c1)[C@@H](CO)[C@](O)(CO)C2 | inactive | inactive | – | –
